Measurements from PubChem BioAssay.
Values joined by “and” are separate entries in the source; they are usually repeats but may differ in a detail not shown here. Equal entries are not always repeated. Active and inactive are the calls of the source. Unless noted, how the calls were made is not given here.

Columns and labels:
[1] = compounds altering viability of human ES cells (AID 493140); conditions: human embryonic stem cell survival screen; stronger effect = higher value;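 further: cells exposed to compounds for four days before counting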
[2] = P. berghei load reduction in hepatocytes – cell-based, HepG2, luciferase luminescence, HepG2 viability, primary screen (AID 624349; in the data active means parasite load remaining mostly below about 12%, no sharp cut-off; inactive means mostly above about 10%;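 further: 100% = mean of DMSO negative control wells on the same plate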); conditions: P. berghei liver stage in HepG2, luciferase luminescence, concentration not given here; parasite load remaining: stronger effect = lower value; viability: measured here: HepG2 viability without parasites
[3] = Wnt pathway potentiators raising nuclear beta-catenin – imaging, WNT3A-conditioned medium, mouse C2C12, NPC library, primary screen (AID 1117326; in the data active means nuclear beta-catenin stimulation mostly above about 4.2%, no sharp cut-off; inactive means mostly below about 10%); conditions: stronger effect = higher value
[4] = signal quenchers or enhancers, Cy5 substrate/SSB – biochemical, NIH Clinical Collection, E. coli SSB, artefact control for HCV NS3 helicase inhibitor project (AID 743268); conditions: Cy5-oligo bound E. coli SSB, fluorescence interference
[5] = system: Hepatitis C virus NS3 helicase; assay: blockers of NS3h binding to DNA – biochemical, fluorescence polarization, NIH Clinical Collection, primary screen (AID 743270); conditions: NS3 helicase binding to Cy5-dT15 DNA, stronger effect = higher value, concentration not given here
[6] = biological target: Single-stranded DNA-binding protein (Escherichia coli (strain K12)) (UniProt P0AGE0); assay: SSB-ssDNA binding inhibitors – biochemical, fluorescence polarization, NIH Clinical Collection, counter-screen for HCV NS3 helicase inhibitor project (AID 743271; in the data active means inhibition above about 28%); conditions: E. coli SSB-DNA binding, stronger effect = higher value, concentration not given here
[7] = compounds distorting NS3 helicase fluorescence signal – biochemical, NIH Clinical Collection, artefact control for HCV NS3 helicase inhibitor project (AID 743272); conditions: fluorescence interference counterscreen, HCV NS3 helicase assay; stronger effect = lower value;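 further: HCV NS3 helicase with a Cy5 labelled single stranded DNA probe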
[8] = system: Neuropilin-2 / VEGF-C interaction (human); assay: small molecules blocking Neuropilin-2/VEGF-C interaction – biochemical, microplate binding format, z-score (AID 743281); conditions: microplate NRP2/VEGF-C binding assay; stronger effect = lower value
[9] = system: Hepatitis C virus NS3 helicase; assay: blockers of NS3h binding to ssDNA – biochemical, fluorescence polarization, LOPAC1280 library, primary screen (AID 687035; in the data active means inhibition above about 37%); conditions: Purified HCV NS3 helicase, Cy5-dT15 ssDNA binding fluorescence polarization; stronger effect = higher value; concentration not given here
[10] = compounds altering Cy5-DNA-NS3h complex signal – biochemical, LOPAC1280, artefact control for HCV NS3 helicase inhibitor project (AID 687037); conditions: Cy5-DNA-NS3h complex fluorescence interference counterscreen

Row | SMILES | survival [1] | parasite load remaining [2] | viability [2] | nuclear beta-catenin stimulation ([3]; at 10 µM) | nuclear beta-catenin stimulation ([3]; stimulation, at 2 µM) [%] | fluorescence ratio [4] | inhibition [5] | inhibition [6] | fluorescence ratio [7] | z-score [8] | inhibition [9] | fluorescence ratio (interference) [10]
1 | CC(=O)OCC(=O)[C@@]1(O)[C@H](C)C[C@H]2[C@@H]3CCC4=CC(=O)C=C[C@]4(C)[C@@]3(F)[C@@H](O)C[C@@]21C | 16.5 (inactive) | 64% (inactive) and 76.2% (inactive) | 116% and 94.5% | -1.1% (inactive) | -2.1 |  |  |  |  |  |  | 
2 | O=C(O)[C@@H]1[C@H]2C[C@H]3c4[nH]c5ccccc5c4CCN3C[C@@H]2CC[C@@H]1O | 2.42 (inactive) | 106% (inactive) and 85.7% (inactive) | 104% and 83.6% | 0.4% (inactive) | 1.8 |  |  |  |  |  |  | 
3 | Cc1c(N(C)C)c(=O)n(-c2ccccc2)n1C | 13.6 (inactive) | 18.2% (inactive) and 103% (inactive) and 38% (inactive) | 52.4% and 97.7% and 84.1% | 2.9% (inactive) | 0.6 |  |  |  |  |  |  | 
4 | CCCCN(CCCC)CCC(O)c1cc2c(Cl)cc(Cl)cc2c2cc(C(F)(F)F)ccc12 (stereo not given) | 1.5 (inactive) | 57.2% (inactive) | 69.5% | 5.2% (inactive) | 0.7 |  |  |  |  |  |  | 
5 | CC[C@]12CCCN3CCc4c(n(c5ccccc45)[C@@](O)(C(=O)OC)C1)[C@@H]32 | 10.1 (inactive) | 27.1% (inactive) and 109% (inactive) | 48.5% and 87% | -2.1% (inactive) | -0.6 |  |  |  |  |  |  | 
6 | COc1cc(N)c(Cl)cc1C(=O)NC1CCN(Cc2ccccc2)CC1 | 5.67 (inactive) | 50.5% (inactive) and 24.1% (inactive) and 67.3% (inactive) | 116% and 86.9% and 74.5% | 3.1% (inactive) | 0.9 |  |  |  |  |  |  | 
7 | CC1(C)O[C@@H]2C[C@H]3[C@@H]4C[C@H](F)C5=CC(=O)CC[C@]5(C)[C@H]4[C@@H](O)C[C@]3(C)[C@]2(C(=O)CO)O1 | 4.42 (inactive) | 156% (inactive) | 105% | -1.9% (inactive) | 4 |  |  |  |  |  |  | 
8 | COC(=O)C1=C(C)NC(C)=C(C(=O)OC(C)C)C1c1cccc2nonc12 (stereo not given) | 16.1 (inactive) | 105% (inactive) and 85.6% (inactive) | 74.3% and 66.7% | 28.6% (inactive) | 0.3 | 1.01 (inactive) | 6.73% (inactive) | 4.52% (inactive) | 0.98 (inactive) | -2.69 (inactive) |  | 
9 | CCC1=C(C)CN(C(=O)NCCc2ccc(S(=O)(=O)NC(=O)NC3CCC(C)CC3)cc2)C1=O (stereo not given) | 5.08 (inactive) | 156% (inactive) and 92.3% (inactive) and 45.4% (inactive) | 98.1% and 72.7% and 68.5% | 1% (inactive) | -1.7 | 0.97 (inactive) | -1.09% (inactive) | 0.39% (inactive) | 0.96 (inactive) | 1.17 (inactive) |  | 
10 | CC(=O)[C@@]1(O)CC[C@H]2[C@@H]3C[C@H](C)C4=CC(=O)C=C[C@]4(C)[C@@]3(F)[C@@H](O)C[C@@]21C | 6.17 (inactive) | 127% (inactive) | 102% | 2.3% (inactive) | 0.2 |  |  |  |  |  |  | 
11 | O=C(O)/C=C/c1ccc(Cn2ccnc2)cc1 | 12.1 (inactive) | 92.2% (inactive) and 85.3% (inactive) and 50.2% (inactive) | 79.5% and 65.9% and 102% | -2.1% (inactive) | 1.2 | 1.05 (inactive) | -2.77% (inactive) | -3.95% (inactive) | 0.97 (inactive) | -0.108 (inactive) |  | 
12 | CNNCc1ccc(C(=O)NC(C)C)cc1 | 6.5 (inactive) | 101% (inactive) and 80.5% (inactive) and 21.4% (inactive) | 76.9% and 70.8% and 66.5% | -2% (inactive) | 1 | 1.04 (inactive) | 1.19% (inactive) | -0.1% (inactive) | 1.02 (inactive) | -0.83 (inactive) |  | 
13 | CCCOc1ccc(C(=O)OCCN(CC)CC)cc1N | 5.92 (inactive) | 35.3% (inactive) and 89.5% (inactive) and 24.4% (inactive) | 102% and 98.4% and 98.5% | 1.3% (inactive) | 5.7 | 0.101 (active) | -4.09% (inactive) | 0.29% (inactive) | 1.02 (inactive) |  |  | 
14 | COc1ncnc(NS(=O)(=O)c2ccc(N)cc2)c1OC | 14.8 (inactive) | 74.2% (inactive) and 31.5% (inactive) and 37.8% (inactive) | 68.7% and 97% and 73.5% | 4.7% (inactive) | 3.5 |  |  |  |  |  |  | 
15 | COc1ccc(C(=O)c2ccccc2O)c(O)c1 | 1.42 (inactive) | 83.1% (inactive) and 102% (inactive) and 55.6% (inactive) | 96.9% and 79.4% and 89.9% | 1.1% (inactive) | 0.4 |  |  |  |  |  |  | 
16 | Nc1ccc(O)c(C(=O)O)c1 | 4.33 (inactive) | 86.6% (inactive) and 106% (inactive) and 16.7% (inactive) | 71.9% and 101% and 72% | 2% (inactive) | 0.6 | 0.94 (inactive) | 3.56% (inactive) | 2.21% (inactive) | 0.94 (inactive) | -0.236 (inactive) |  | 
17 | CCOc1cc(CC(=O)N[C@@H](CC(C)C)c2ccccc2N2CCCCC2)ccc1C(=O)O | 7.75 (inactive) | 85.6% (inactive) and 16.6% (inactive) and 98.7% (inactive) | 77.8% and 183% and 76.2% | -1.5% (inactive) | 0.2 | 1.02 (inactive) | 5.94% (inactive) | 2.21% (inactive) | 1.02 (inactive) | -0.286 (inactive) |  | 
18 | C#C[C@]1(O)CC[C@H]2[C@@H]3CCc4cc(OC)ccc4[C@H]3CC[C@@]21C | 3.33 (inactive) | 48% (inactive) and 32.2% (inactive) | 96.9% and 76.9% | 3.3% (inactive) | 0.6 | 1 (inactive) | 3.56% (inactive) | 1.44% (inactive) | 1 (inactive) |  |  | 
19 | CN1CCC(=C2c3ccccc3CCc3sccc32)CC1 | 5.08 (inactive) | 28.2% (inactive) and 50.3% (inactive) and 34.4% (inactive) | 70.7% and 95.5% and 65.5% | -0.8% (inactive) | -1.1 | 0.99 (inactive) | -1.98% (inactive) | -0.87% (inactive) | 0.94 (inactive) | 1.11 (inactive) |  | 
20 | O=C(O)CCCC[C@@H]1SC[C@@H]2NC(=O)N[C@@H]21 | 18.6 (inactive) | 125% (inactive) and 81.9% (inactive) | 117% and 77.7% | 0.3% (inactive) | 1.3 |  |  |  |  |  |  | 
21 | C[C@@H]1C[C@H]2[C@@H]3C[C@H](F)C4=CC(=O)C=C[C@]4(C)[C@@]3(F)[C@@H](O)C[C@]2(C)[C@@]1(O)C(=O)CO | 2.17 (inactive) | 102% (inactive) | 99.8% | -0.8% (inactive) | 0.3 |  |  |  |  |  |  | 
22 | Cc1cccc(C)c1NC(=O)C(C)N (stereo not given) | 11.7 (inactive) | 112% (inactive) and 108% (inactive) | 79.8% and 73.3% | 0.2% (inactive) | 1.2 | 1.05 (inactive) | -5.15% (inactive) | -3.95% (inactive) | 1 (inactive) | -0.227 (inactive) | -5% (inactive) | 1 (inactive)
23 | O=C(CCCCC(=O)Nc1c(I)cc(I)c(C(=O)O)c1I)Nc1c(I)cc(I)c(C(=O)O)c1I | 5.33 (inactive) | 81.3% (inactive) | 93.2% | 1.1% (inactive) | 3.3 |  |  |  |  |  |  | 
24 | CCN1CCN(C(=O)N[C@@H](C(=O)N[C@@H]2C(=O)N3C(C(=O)O)=C(CSc4nnnn4C)CS[C@H]23)c2ccc(O)cc2)C(=O)C1=O | 9.17 (inactive) | 48.8% (inactive) and 79.5% (inactive) and 21.1% (inactive) | 114% and 80.3% and 69% | -0.5% (inactive) | -1.5 |  |  |  |  |  |  | 
